In the library only some 19% were active in any assay of this set; here they are far more common.
HT1080 IDH1KD tx: HT-1080 IDH1 knockdown cell toxicity (counter line); Potency, µM (highest dose often 46.1 µM), for inactives: at the top dose activity, negative = toxicity, most hits filed as cytotoxic; 360,000 compounds, 2% hits; HT-1080 IDH1 knockdown viability, ATP luminescence, 48 h; AID 686971;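 note: potency is the fitted concentration of half-maximal effect; 0% = DMSO wells and -100% = cell-free medium wells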
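Assay cells: HT-1080 with IDH1 knockdown, 750 per well, RPMI/5% FBS. Exposure: 48 h at 37 °C following 2 h pre-incubation. Read: CellTiter-Glo luminescence; fitted concentration-response, curve class assigned.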
TDP1 cell noCPT: qHTS for Inhibitors of human tyrosyl-DNA phosphodiesterase 1 (TDP1): qHTS in cells in absence of CPT | DT40 Tdp1-/- hTDP1 cells, no CPT, ATP luminescence, 48 h | AID 686978, 2013 | Potency, µM (series often up to 46.2 µM), inactives show top-dose activity change, negative = growth inhibition, usual class: inhibitors | 420,000 compounds, 15% hits; note: potency is the fitted concentration of half-maximal effect; nearly all actives have a fitted effect of over 55% in size
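Growth kinetics read by CellTiter-Glo luminescence after ≥48 hr at 37 °C. Cells: DT40 Tdp1-/- stably carrying human TDP1, 400 per well, compound exposure in the absence of CPT (DMSO vehicle).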
uPA generation: inhibitors of cell surface uPA generation | 330,000 compounds, 0.31% hits | Potency, µM (highest dose often 38.3 µM), for inactives: at the highest dose activity change, negative = inhibition, hits mostly inhibitors | cell surface uPA generation assay, qHTS; active = well fitted inhibition curve with a large enough effect; inconclusive = small, poorly fitted or top-dose-only effect; inactive = no such curve, though single readings can be large or run the other way; tested in mouse RAW 264.7 cells; note: potency is the fitted concentration of half-maximal effect; nearly all actives have a fitted effect of over 55% in size
HT1080NT lethal: kills 2HG-producing HT-1080-NT fibrosarcoma cells | HT-1080-NT fibrosarcoma viability, CellTiter-Glo ATP luminescence, 48 h | Potency, µM (highest dose often 46.1 µM), inactives show top-dose activity, negative = less viability, usual class: cytotoxic | 360,000 compounds, 1.6% hits | AID 686970;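 note: NT is the 2HG producing partner of a matched IDH1 knockdown line; potency is the fitted concentration of half-maximal effect; 0% = DMSO-treated cells and -100% = media-only wells without cells; nearly all actives have a fitted effect of over 55% in size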
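Toxicity toward the 2HG-producing NT line was scored as %Activity, normalised to DMSO and no-cell wells, from CellTiter-Glo luminescence after 48 hours' treatment.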
IL-1B inflam inh: inhibitors of inflammasome signaling (IL-1 beta secretion); THP-1 LPS/ATP IL-1B secretion, AlphaLISA, 16 h; active compounds read low; activity change, % at 57.5 µM; 360,000 compounds, 4.7% hits; in the data active = activity change below about -50%; inconclusive = mostly about -30% to -49%
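THP-1 cells pretreated 1 hr with compounds (up to 57.5 uM final), then stimulated with LPS (250 ng/mL final) plus ATP (1.25 mM final); secreted IL-1B measured by AlphaLISA after 16 hr, decreased signal indicating inhibition.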
TDP1 cell CPT: DT40-hTDP1 cell growth loss with CPT. chicken DT40 Tdp1-/-;hTDP1 cells + 20 nM CPT, ATP luminescence, 48 h. 420,000 compounds, 12% hits. Potency, µM (doses to about 46.2 µM), inactives show top-dose activity change, negative = growth inhibition, usual class: inhibitors; note: potency is the fitted concentration of half-maximal effect; nearly all actives have a fitted effect of over 55% in size
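Cell growth measured by CellTiter-Glo luminescence after a minimum 48 h, 37 C compound exposure with 20 nM CPT in Tdp1-knockout DT40 cells stably expressing hTDP1, seeded 400/well; qHTS titration format.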
Starred values were filed as active, the others as inactive. Unless noted, calls come from the whole dose curve; as a rule, active = well fitted curve in the direction sought with a large enough effect; inconclusive = small, poorly fitted or top-dose-only effect, or another doubt; inactive = no such curve, though single readings can be large; an effect the other way counts as inactive or inconclusive. Unless noted, % is set by controls: 0 for no effect and ±100 for the full control effect.

What do the screens show for `Cc1ccc(C)n1-c1ccc(N2CCOCC2)c([N+](=O)[O-])c1`?
HT1080 IDH1KD tx: inconclusive; TDP1 cell noCPT: 15µM*; uPA generation: inconclusive; HT1080NT lethal: -25%; IL-1B inflam inh: -68*; TDP1 cell CPT: inconclusive

What do the screens show for `CCOC(=O)C1=C(C(=O)OCC)N(Cc2ccccc2)CCC1=O`?
HT1080 IDH1KD tx: -1%; TDP1 cell noCPT: -10%; uPA generation: 2%; HT1080NT lethal: -2%; IL-1B inflam inh: -2; TDP1 cell CPT: -15%

How did O=C(Cn1nc(CNc2ccc(Br)cc2)[n+]2c1CCCCC2)c1ccc([N+](=O)[O-])cc1 do in these assays?
HT1080 IDH1KD tx: inconclusive; TDP1 cell noCPT: 12µM*; uPA generation: 0%; HT1080NT lethal: inconclusive; IL-1B inflam inh: -61*; TDP1 cell CPT: 6.5µM*

Results for O=C(COc1ccc([N+](=O)[O-])cc1)N1CCC(c2nc3ccccc3s2)CC1 ?
TDP1 cell noCPT: 9.2µM*; TDP1 cell CPT: 7.3µM*

How did CCc1ccc(C(O)c2ncc(-c3ccccc3Cl)[nH]2)cc1 (stereo not drawn) do in these assays?
HT1080 IDH1KD tx: -4%; TDP1 cell noCPT: -25%; HT1080NT lethal: -7%; IL-1B inflam inh: -11; TDP1 cell CPT: -17%

What do the screens show for `Cc1ccc(C)c(N(CC(=O)NCc2ccco2)C(=O)CCC(=O)Nc2nccs2)c1`?
HT1080 IDH1KD tx: 13%; TDP1 cell noCPT: -29%; uPA generation: -1%; HT1080NT lethal: -2%; TDP1 cell CPT: 1%

Results for Cc1ccc(S(=O)(=O)Nc2cccc(C(=O)NCC(c3ccco3)N3CCCCC3)c2)cc1F (stereo not drawn) ?
HT1080 IDH1KD tx: -6%; TDP1 cell noCPT: 21µM*; uPA generation: 2%; HT1080NT lethal: -4%; IL-1B inflam inh: -66*; TDP1 cell CPT: inconclusive

How did C/C(=N\NC(=O)C(=O)Nc1c(C)n(C)n(-c2ccccc2)c1=O)c1ccncc1 do in these assays?
HT1080 IDH1KD tx: 7%; TDP1 cell noCPT: 3%; uPA generation: 1%; HT1080NT lethal: 8%; IL-1B inflam inh: 22; TDP1 cell CPT: 1%

How did Cc1ccccc1OCCNC(=O)CSc1ccc(C(F)(F)F)cc1[N+](=O)[O-] do in these assays?
HT1080 IDH1KD tx: -4%; TDP1 cell noCPT: inconclusive; uPA generation: 5%; HT1080NT lethal: -13%; IL-1B inflam inh: inconclusive; TDP1 cell CPT: -8%

What do the screens show for `COCc1cc(=O)[nH]c(Nc2nc3ccccc3o2)n1`?
HT1080 IDH1KD tx: inconclusive; TDP1 cell noCPT: 8.9µM*; uPA generation: -9%; HT1080NT lethal: -28%; IL-1B inflam inh: 54; TDP1 cell CPT: 10µM*

How did CCc1ccc(-c2cc(C)no2)cc1S(=O)(=O)N1CCN(c2ccc(C(C)=O)cc2)CC1 do in these assays?
HT1080 IDH1KD tx: -9%; TDP1 cell noCPT: 18µM*; uPA generation: -7%; HT1080NT lethal: -2%; IL-1B inflam inh: -17; TDP1 cell CPT: inconclusive

What do the screens show for `CC(=O)N1CCC2(CCN(Cc3ccncc3)CC2)CC1`?
TDP1 cell noCPT: -4%; TDP1 cell CPT: 17%

What do the screens show for `CSCc1cc(N2CCOCC2)nc(SCc2ccc(Cl)c(Cl)c2)n1`?
HT1080 IDH1KD tx: inconclusive; TDP1 cell noCPT: -16%; uPA generation: 13%; HT1080NT lethal: inconclusive; IL-1B inflam inh: -7; TDP1 cell CPT: 21µM*

How did Cc1ccc2c(c1)C1CN(C)CCC1N2C(=S)NC(=O)c1ccc(Br)cc1 (stereo not drawn) do in these assays?
HT1080 IDH1KD tx: -26%; TDP1 cell noCPT: inconclusive; uPA generation: inconclusive; HT1080NT lethal: 1%; IL-1B inflam inh: 0; TDP1 cell CPT: 9.2µM*

What do the screens show for `Cc1ccc(Nc2nc(N3CCOCC3)nc(N3CCOCC3)n2)cc1C`?
HT1080 IDH1KD tx: -9%; TDP1 cell noCPT: 13µM*; uPA generation: 7%; HT1080NT lethal: 1%; IL-1B inflam inh: -60*; TDP1 cell CPT: 13µM*

Results for O=C(C[N+]1(CCc2ccccc2)CCOCC1)c1cccc([N+](=O)[O-])c1 ?
TDP1 cell noCPT: -20%; TDP1 cell CPT: -4%

What do the screens show for `COC(=O)c1c(C)[nH]c(C(=O)COC(=O)Cn2cc(C(F)(F)F)ccc2=O)c1C`?
HT1080 IDH1KD tx: 0%; TDP1 cell noCPT: -21%; uPA generation: 3%; HT1080NT lethal: 2%; IL-1B inflam inh: 16; TDP1 cell CPT: inconclusive

Results for COc1cccc(N=c2oc3cc(O)ccc3cc2C(=O)NCC2CCCO2)c1 (stereo not drawn) ?
HT1080 IDH1KD tx: -25%; TDP1 cell noCPT: 21µM*; uPA generation: -4%; HT1080NT lethal: -2%; IL-1B inflam inh: -87*; TDP1 cell CPT: inconclusive

What do the screens show for `COCCCNC(=O)CSc1nc2cc3c(cc2c(=O)n1CCCCCC(=O)NCCc1ccc(OC)c(OC)c1)OCO3`?
TDP1 cell noCPT: -10%; TDP1 cell CPT: 12%

How did CN(CC(=O)N1CCCC1)S(=O)(=O)c1ccc2ccccc2c1 do in these assays?
HT1080 IDH1KD tx: 3%; TDP1 cell noCPT: 21µM*; uPA generation: -3%; HT1080NT lethal: 2%; IL-1B inflam inh: -24; TDP1 cell CPT: inconclusive

What do the screens show for `CCC(=O)N(CCC(c1ccccc1)c1ccco1)Cc1cccs1` (stereo not drawn)?
HT1080 IDH1KD tx: inconclusive; TDP1 cell noCPT: 21µM*; uPA generation: -3%; HT1080NT lethal: -5%; IL-1B inflam inh: -7; TDP1 cell CPT: 16µM*

How did CCC(=O)N1CCN(c2ccc(NC(=O)COc3ccccc3[N+](=O)[O-])cc2)CC1 do in these assays?
HT1080 IDH1KD tx: -10%; TDP1 cell noCPT: 10µM*; uPA generation: 9%; HT1080NT lethal: -5%; IL-1B inflam inh: inconclusive; TDP1 cell CPT: 15µM*

How did Cc1ccc(NC(=O)CCN2C(=O)NC3(CCCC3)C2=O)cc1S(=O)(=O)N1CCOCC1 do in these assays?
HT1080 IDH1KD tx: -5%; TDP1 cell noCPT: 1%; uPA generation: 6%; HT1080NT lethal: 5%; IL-1B inflam inh: 4; TDP1 cell CPT: 3%

What do the screens show for `Cc1nn(Cc2c(F)c(F)c(F)c(F)c2F)c(C)c1NC(=O)c1cccc(COc2ccc(Cl)cc2)c1`?
HT1080 IDH1KD tx: 4%; TDP1 cell noCPT: 7.3µM*; HT1080NT lethal: 6%; IL-1B inflam inh: -6; TDP1 cell CPT: 10µM*

How did COCC(=O)N1CCC(Oc2ccc(C(=O)N3CCCCCC3)cc2)CC1 do in these assays?
HT1080 IDH1KD tx: 0%; TDP1 cell noCPT: -5%; uPA generation: 15%; HT1080NT lethal: 1%; IL-1B inflam inh: 9; TDP1 cell CPT: 9%
